Pf growth 96h – P. falciparum growth inhibition at 96 hours; actives 6.9% (n = 320,000); Potency, µM (series often up to 28.7 µM), actives largely listed as inhibitors; P. falciparum luciferase reporter growth, 96 h; AID 504834
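Infected RBCs, 2% Hct / 0.05% parasitemia final; luciferase-reporter P. falciparum; cpd 96 h, 37 C, 5% CO2; luciferase detection reagent; luminescence.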
HCMV inh – inhibitors of human cytomegalovirus. activity change, negative = inhibition, % at 57.5 µM. AID 1259415. actives 4.5% (n = 410,000). HFF cells, HCMV-luciferase reporter, 72 h; stronger effect = lower value; in the data active = activity change below about -60%; inconclusive = no clear call, values can overlap the other calls; inactive = above about -39%
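Steps: HFFs plated, 16 h 37C; compounds added; HCMV-luciferase added to MOI 1 PFU/cell; 72 h 37C; OneGlo reagent, 5 min room temperature; luminescence read, normalized to controls.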
HCV inh – HCV inhibition | Huh7.5.1 HCVcc-Cre infection, luciferase reporter, 44 h | Potency, µM (highest dose often 41.8 µM), actives largely listed as inhibitors | actives 3.4% (n = 340,000)
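After 44 h co-culture of compound, cells and HCVcc-Cre (~0.5 moi), substrate is added for 15 min at room temperature and luciferase measured over 15 sec. Cells were seeded at 1,000/well and pre-cultured 4 h.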
Pf growth 48h – inhibits P. falciparum growth in the first generation, 48 h | P. falciparum luciferase growth in erythrocytes, 48 h | Potency, µM (highest dose often 28.7 µM), usual class: inhibitors | actives 5.9% (n = 310,000) | AID 504832
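In quantitative HTS format, infected erythrocytes bearing luciferase-reporter parasites were treated for a single generation at 37 C. Luminescence after adding detection reagent served as the growth measure.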
SARS PLpro yeast – SARS-CoV PLP inhibition in yeast; Potency, µM (series often up to 32.9 µM), hits mostly activators; actives 0.19% (n = 330,000); S. cerevisiae expressing SARS-CoV PLpro, growth rescue; calls by dose curve; note: nearly all actives have a fitted effect of over 55% in size
Sm TGR block – inhibitors of Schistosoma mansoni thioredoxin glutathione reductase; Q962Y6; purified TGR, DTNB reduction, TNB absorbance 405 nm; Potency, µM (series often up to 114 µM), usual class: inhibitors; actives 3% (n = 360,000); note: nearly all actives have a fitted effect of over 60% in size
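First, TGR (20 nM dispensed) and NADPH were mixed with compound. Second, a 15 min room-temperature incubation followed. Third, further NADPH and then DTNB were added to start the reaction. Finally, TNB absorbance was monitored kinetically.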
Numbers stand for hits; 0 = inactive; ? = inconclusive; - = no result given; [ ] = another dose, or the depositor's remark. A selection: hits, their analogues and other compounds. The true share with any hit is near 15%. Unless noted, calls come from the whole dose curve; as a rule, active = well fitted curve in the direction sought with a large enough effect; inconclusive = small, poorly fitted or top-dose-only effect, or another doubt; inactive = no such curve, though single readings can be large; an effect the other way counts as inactive or inconclusive.

SMILES	Pf growth 96h	HCMV inh	HCV inh	Pf growth 48h	SARS PLpro yeast	Sm TGR block
O=C(COc1ccc(Cl)cc1)NCCNc1ccc([N+](=O)[O-])cc1	0	0	0	0	0	0
O=C(Oc1c(-c2ccccc2)c(=O)n2c3c(cccc13)CC2)c1cccc([N+](=O)[O-])c1	0	-72	0	0	0	?
NC1=NC(=O)/C(=C/c2ccc(Br)cc2)S1	2.3µM	0	0	0	0	0
Oc1ccc2ccccc2c1C=Nc1ccccc1-c1nc2ccccc2[nH]1	?	0	11.2µM	-	0	?
CC1=CC2(O)OCCN(CCO)C2=CC1=O (stereo not given)	0	?	0	0	0	20µM
C=CCOc1ccc(/C=C2\SC(N)=NC2=O)cc1OC	0	0	0	0	0	0
COc1ccccc1S(=O)(=O)N(C)C[C@H]1Oc2cc(C#CCC3CCCC3)ccc2S(=O)(=O)N([C@H](C)CO)C[C@H]1C	-	0	-	-	-	-
O=C(CCCN1C(=O)/C(=C/c2ccccc2Cl)SC1=S)NNC(=O)c1ccc(Cl)cc1	0	-74.5	0	?	0	0
Cc1c(C(=O)N(Cc2cccc(Br)c2)C2CCS(=O)(=O)C2)oc2ccccc12 (stereo not given)	13µM	0	?	?	?	0
Cc1ccnc(NC(=O)c2ccc(Cl)c(S(=O)(=O)N3CCCC3)c2)c1	?	0	?	0	0	0
COc1ccc(-c2nc3ccc(Br)cn3c2CC(C)(C)C)cc1OC	-	0	-	-	-	-
O=C(c1ccc(N2CCN(C(=O)c3cccc(F)c3)CC2)cc1)c1cccc(F)c1	?	0	?	13µM	0	0
Cc1ccccc1-n1c(C)nc2ccccc2c1=O	?	0	0	0	0	0
O=C1c2cccc([N+](=O)[O-])c2C(=O)N1CCO	?	0	0	0	0	0
N/C(=N\OS(=O)(=O)c1ccccc1)c1ccncc1	8.3µM	0	0	?	0	0
COc1ccc(Br)cc1CNC(=O)c1ccc2c(c1)nc1n2CCCCC1	-	-60	-	-	-	0
O=C1C=C(c2cccc(CO)c2)C[C@@H](c2ccc(Cl)cc2)C1	0.47µM	0	0	0.33µM	0	0
COc1ccc([C@H]2CC(=O)C=C(c3cc4ccccc4c4ccccc34)C2)cc1	?	0	?	0	0	0
Cc1ccc(C2=NCCn3c2c2ccc(C(F)(F)F)cc2[n+]3[O-])cc1	?	0	?	10µM	0	0
CCCc1cc(=O)oc2cc(OC(=O)CN3C(=O)NC4(CCCC4)C3=O)ccc12	?	0	?	0	-	?
COc1ccc(C(=O)NCC(c2ccco2)N2CCCC2)cc1S(=O)(=O)N1CCCCC1C (stereo not given)	5.2µM	0	0	?	0	0
CCc1nc2ccccc2c(C(=O)OCC(=O)Nc2ccc(S(=O)(=O)N3CCOCC3)cc2)c1C	0	0	11.2µM	9.28µM	0	0
CCCSc1nnc(CNC(=O)C23CC4CC(CC(C4)C2)C3)n1Cc1ccccc1	?	0	0	13µM	0	0
CC[C@H](C)[C@@H](CNC)NC[C@@H](Cc1ccc(O)cc1)NCC(C)(C)C	13.1µM	0	?	?	0	0
C=CCSC1=C(C#N)C(c2ccccc2C)CC(=O)N1 (stereo not given)	0	0	0	0	0	0
SMILES	Pf growth 96h	HCMV inh	HCV inh	Pf growth 48h	SARS PLpro yeast	Sm TGR block
Cc1ccccc1NC(=O)CSc1ncc2c(n1)-c1ccccc1N(C)S2(=O)=O	-	0	-	-	-	0
Cc1csc(NC(=O)c2ccc(C)c(S(=O)(=O)N3CCCCC3)c2)n1	4.1µM	0	0	3.3µM	0	0
C/C=C/c1cnc2c(c1)C(=O)N([C@H](C)CO)C[C@H](C)[C@@H](CN(C)C(=O)CN1CCOCC1)O2	-	0	-	-	-	-
CC(=O)Nc1nc2n(n1)C(c1ccc(F)cc1)C=C(c1ccccc1)N2 (stereo not given)	0	0	0	?	0	3.16µM
O=C1C=C(c2ccc3ccccc3c2)C[C@@H](c2ccc(Cl)cc2)C1	0	0	0	?	0	?
O=C(Cn1cnc2c(nc3n2CCCCC3)c1=O)Nc1ccc(F)c(Cl)c1	-	0	-	-	-	0
Cc1ccc(C)c(CN2CCC(CNC(=O)C(CC(C)C)N3Cc4ccccc4C3=O)CC2)c1 (stereo not given)	-	0	-	-	-	0
O=C(O)CCc1ccc(-c2ccc(Cl)cc2)n1NC(=O)c1ccc(O)cc1	0	0	0	0	0	0
CC(C)=NOC(=O)c1c(C)noc1-c1snnc1C	1.9µM	0	0	1.7µM	0	0
Cc1ccsc1-c1nc(CN2CCCC2c2ccc(F)cc2)c(C)o1 (stereo not given)	0	0	0	?	0	?
CCCCCSc1cc(OC)c(CCN)cc1OC	?	-70	?	?	0	0
CC(=O)c1ccc2c(c1)C1C(Cl)C(Sc3ccccc3[N+](=O)[O-])CC1C(c1ccccc1[N+](=O)[O-])N2 (stereo not given)	?	-87.9	2.24µM	2.33µM	0	0
COc1ccc(S(=O)(=O)N(C)CC(=O)NCc2ccco2)cc1Cl	0	0	0	0	0	0
CN(C(=O)C(Cl)Cl)C1CC2C=CC1C2 (stereo not given)	0	0	?	0	0	0
COc1ccc2c(c1)c(C(=O)O)c(C)n2-c1ccc(Cl)cc1	0	-62.9	0	0	0	0
O=C(Cn1ncc2c([nH]c3ccccc32)c1=O)N1CCCCC1	0	0	0	0	0	0
CC(=O)c1cccc(NC(=O)COC(=O)[C@@H](NC(=O)OCc2ccccc2)C(C)C)c1	0	0	0	0	0	0
COc1ccc(C)cc1NC(=O)C1CCCN1C(=O)OCc1ccccc1 (stereo not given)	?	0	0	10µM	0	0
CCOC(=O)C1CCN(C(c2ccc(C)cc2)c2c(O)cc(C)n(CCOC)c2=O)CC1 (stereo not given)	-	0	-	-	-	7.9µM
CCn1c(CCCNC(=O)c2ccc(F)cc2)nc2ccccc21	0	0	0	0	0	0
CCCc1nc2ccccc2c(=O)n1/N=C/c1c(C)[nH]n(-c2ccc(C)cc2)c1=O	3.7µM	0	0	0	0	0
CC(C)S(=O)(=O)c1cnc(-c2cccnc2)nc1N	0	0	0	0	0	0
Cc1ccccc1C(=O)N(C)[C@H]1C[C@H]2c3[nH]c4ccccc4c3CCN2C(=O)[C@H]1[C@H](C)O	-	0	-	-	-	-
CC(OC(=O)C1CCN(c2ccc(C(F)(F)F)cn2)CC1)C(=O)Nc1cccc([N+](=O)[O-])c1 (stereo not given)	?	0	0	12µM	0	0
COc1ccc(CN2CCN(CC3CC3)CC2CCO)cc1C (stereo not given)	?	0	0	0	0	0
C=CCc1cccc2cc(C(=O)Nc3ccc(S(=O)(=O)Nc4nnc(CC)s4)cc3)c(=O)oc12	0	0	0	0	?	0

High-throughput results: PubChem BioAssay, National Center for Advancing Translational Sciences (NCATS)
